24 molecules from PubChem BioAssay AID463173 (ICCB-Longwood Screening Facility, Harvard Medical School, 2010) can be followed below.

Molecules are shown by their SMILES. The campaign covered roughly 52,000 compounds. About 4,300 (8.3%) were called active. Cut-off read from the data, not from the text of the source: active = survival mostly below about 52% (no sharp cut-off); inactive = mostly above about 56%. This excerpt belongs to a sample that is enriched for actives.

The experiment deals with DeltatarO mutant. Description: growth inhibition of S. aureus wild type versus tarO mutant, primary screen, teichoic acid synthesis inhibitors, RN4220, OD600 (AID 463173). The note with it: OD600, 18 h, hits give low values, screened at 18.75 µg/mL (by protocol).
In the case of `CCn1cc(C(=O)Nc2ccc(C(C)C)cc2)c2cc(OC)c(OC)cc2c1=O`, the survival is 63% (inactive).

With `CCOC(=O)c1cnc2c(Cl)c(Cl)ccc2c1NCCN1CCOCC1`, the survival was 42% (active).

As to `COc1cc(OC)c(NS(=O)(=O)c2c(C)nc3sc(C)cn3c2=O)cc1Cl`, the survival is 65% (inactive).

Regarding `O=C(CSc1nc2cc(C(=O)NC3CCCC3)ccc2c(=O)n1CC1CCCO1)c1ccc(F)cc1` (centres undefined), the survival was 96% (inactive).

For the molecule `Cc1nc(-c2ccc(S(=O)(=O)N(C)Cc3ccccc3)cc2)co1`, the survival is 95% (inactive).

For the molecule `Cc1ccc2nc(-c3ccncc3)c(Nc3ccc(C(C)C)cc3)n2c1`, the survival is 75% (inactive).

Regarding `N#Cc1ccccc1NC(=O)CC1Nc2ccccc2NC1=O` (centres undefined), the survival is 98% (inactive).

Regarding `CCc1ccc(C(=O)c2cn(CC(=O)Nc3ccc(C)c(C)c3)c3ccccc3c2=O)cc1`, the survival was 108% (inactive).

For the molecule `O=C(NCCCN1CCCCC1)c1sc2ncccc2c1-n1cccc1`, the survival was 92% (inactive).

On to `Cc1cccc(C)c1OCc1cc(=O)n2c(-c3ccccc3)csc2n1`, for which the survival is 19% (active).

For the molecule `CCc1ccccc1NC(=O)CN1C(=O)C2CCCN2c2ccc(S(=O)(=O)N(CC)CC)cc21` (centres undefined), the survival was 72% (inactive).

With `COc1cc(OC)c(NC(=O)c2noc3c2CSc2ccccc2-3)cc1Cl`, the survival was 69% (inactive).

Regarding `CCC(=O)Nc1ccccc1-c1nc2ccccc2n(CC(=O)c2ccc(Br)cc2)c1=O`, the survival is 29% (active).

Consider `CCOC(=O)c1ccc(NC(=O)c2ncn(-c3ccccc3)n2)cc1`, for which the survival is 99% (inactive).

As to `COc1ccc(NC(=O)N(Cc2ccco2)C2CCN(C(C)=O)CC2)c(OC)c1`, the survival is 88% (inactive).

Consider `NC(=O)c1c(NC(=O)c2noc3c2CCCC3)sc2c1CCCC2`, for which the survival was 40% (active).

Take `O=C(c1cn(CC(=O)N2CCOCC2)c2ccccc12)C1CC1`: the survival was 90% (inactive).

Take `CCOc1ccc(NC(=O)Nc2ccc3snnc3c2)cc1`: the survival is 110% (inactive).

Regarding `Cc1ccc(S(=O)(=O)c2nc(-c3cccs3)oc2SCc2ccc(F)cc2)cc1`, the survival was 62% (inactive).

Take `CCC1CCCCN1S(=O)(=O)c1ccc(NC(=O)c2cc(=O)c3c(C)cc(C)cc3o2)cc1` (centres undefined): the survival was 45% (inactive).

Take `Cc1cc(C)c(OCC(=O)Nc2cccc(-c3nc4ncccc4o3)c2)c(Br)c1`: the survival is 4% (active).

For the molecule `CCOc1ccc(NC(=O)C(=O)NCCc2sc(-c3ccc(C)cc3)nc2C)cc1`, the survival was 79% (inactive).

`Cc1ccc(NC(=O)Cn2c(=O)n(-c3ccc(CC(=O)NCC4CCCO4)cc3)c(=O)c3ccccc32)cc1` (centres undefined): the survival was 95% (inactive).

On to `O=c1[nH]c(=O)n(C2CCCCC2)c(O)c1C1=Nc2ccccc2SC(c2ccccc2)C1` (centres undefined), for which the survival is 93% (inactive).
